{"source": "PubChem BioAssay AID588441", "about": "(Southern Research Specialized Biocontainment Screening …, 2011)", "note": "Results filed as inconclusive are left out. Unmarked numbers belong to inactive results. No rule for the calls is given here.", "data": [{"experiment": "HepG2 cell cytotoxicity, cytotoxicity control, set 5 (AID 588441)", "details": "series mostly up to 50 µM; viability: at the top concentration", "values": [{"compound": "COC(=O)CSc1ncnc2c1cnn2-c1ccc(C)cc1C", "viability": "99%"}, {"compound": "O=C(NCCc1ccc(Cl)cc1)c1ccc(CNc2c(N3CCOCC3)c(=O)c2=O)cc1", "viability": "99.1%"}, {"compound": "CCOC(=O)CSc1ncnc2c1cnn2-c1ccccc1", "viability": "95.6%"}, {"compound": "CCOC(=O)CSc1ncnc2c1cnn2-c1ccc(C)cc1C", "viability": "97.2%"}, {"compound": "CC(C)OC(=O)CSc1ncnc2c1cnn2-c1ccccc1", "viability": "98.7%"}, {"compound": "CC1CC(C)CN(C(=O)C2CCC(CNc3c(N4CCCCC4)c(=O)c3=O)CC2)C1", "note": "(stereo not drawn)", "viability": "109% [at 15 µM]"}, {"compound": "COc1ccc(N2CCN(C(=O)c3ccc(CNc4c(N5CCOCC5)c(=O)c4=O)cc3)CC2)cc1", "viability": "109%"}, {"compound": "CCC(C)NC(=O)CSc1nc2ccccc2c(=O)[nH]1", "note": "(stereo not drawn)", "viability": "100%"}]}]}
